Assay outcomes: PubChem, National Center for Advancing Translational Sciences (NCATS)
FEN1 inh – blocks human flap endonuclease 1 | P39748 | Recombinant FEN1 flap cleavage, fluorescence, 15 min | Potency, µM (titrated, usually from 114 µM), for the others: at the top dose activity change, negative = inhibition, actives largely listed as inhibitors | hit rate 0.35% among 390,000; further: potency means the concentration at half of the fitted maximal effect; on the % scale 0 is the no-effect control and ±100 the full control effect; nearly all actives have a fitted effect of over 65% in size
Target sequence (P39748 whole entry, looked up): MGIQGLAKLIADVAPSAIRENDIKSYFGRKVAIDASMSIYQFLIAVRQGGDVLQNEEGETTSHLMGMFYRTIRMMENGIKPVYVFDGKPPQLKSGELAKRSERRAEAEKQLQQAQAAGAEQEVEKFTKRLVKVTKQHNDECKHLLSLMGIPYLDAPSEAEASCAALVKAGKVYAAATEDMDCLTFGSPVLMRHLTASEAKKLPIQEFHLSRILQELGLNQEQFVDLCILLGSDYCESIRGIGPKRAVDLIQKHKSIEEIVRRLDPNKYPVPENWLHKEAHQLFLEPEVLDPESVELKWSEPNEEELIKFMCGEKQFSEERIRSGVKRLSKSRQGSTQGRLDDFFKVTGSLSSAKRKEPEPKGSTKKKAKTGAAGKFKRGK
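In this screen, 50 nM flap DNA substrate was added to 10 nM FEN1 pretreated with compound for 15 min at room temperature; cleavage was followed with reads at 0 and 15 min, and Hill fitting gave concentration–response parameters.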
TDP1 inh – TDP1 (human) enzyme inhibition; recombinant TDP1, AlphaScreen DNA substrate cleavage; Potency, µM (series often up to 130 µM), inactives show top-dose activity change, negative = inhibition, most hits filed as inhibitors; hit rate 0.28% among 350,000; further: potency means the concentration at half of the fitted maximal effect; on the % scale 0 is the no-effect control and ±100 the full control effect; nearly all actives have a fitted effect of over 40% in size
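Steps: enzyme plus compound, 15 min RT; add biotin/phosphotyrosine-FITC oligonucleotide (15 nM final), react 5 min; add donor/acceptor beads (10 ug/ml final), 10 min; read AlphaScreen. Tdp1 at 1 nM final.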
Pol iota inh – blocks human DNA polymerase iota activity; Pol iota fluorescent replication assay, 10 min; AID 588590; Potency, µM (series often up to 115 µM), without a hit: at the top dose activity, negative = inhibition, hits mostly inhibitors; hit rate 1% among 390,000; further: potency means the concentration at half of the fitted maximal effect
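Pol iota at 10 nM preincubated 15 min with compounds at room temperature; reaction started with fluorescent substrate, 50 nM final. Fluorescence read kinetically at 0 and 10 min; buffer-only wells as negative control.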
Pol beta inh – DNA polymerase beta (human) inhibition; P06746; hit rate 1.3% among 340,000; Potency, µM (series often up to 114 µM), for the others: top-dose activity change, negative = inhibition, usual class: inhibitors; Pol beta primer extension/strand displacement, fluorescence kinetic; further: potency means the concentration at half of the fitted maximal effect; on the % scale 0 is the no-effect control and ±100 the full control effect
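Values derive from four-parameter Hill fits of normalized kinetic data: reads at 0 and 10 min following addition of 50 nM substrate to 10 nM Pol beta preincubated 15 min with compound.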
Pol eta inh-1 – DNA polymerase eta (human) inhibition | Q9Y253 | recombinant Pol eta, fluorescent DNA replication assay | Potency, µM (highest dose often 114 µM), without a hit: top-dose activity change, negative = inhibition, hits mostly inhibitors | hit rate 1.2% among 390,000 | AID 588591; further: potency means the concentration at half of the fitted maximal effect; on the % scale 0 is the no-effect control and ±100 the full control effect
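Fluorescent replication assay: 50 nM final substrate added after a 15 min room-temperature compound preincubation with 10 nM enzyme. Signal taken at 0 min and again at 10 min.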
Pol kappa inh-1 – DNA polymerase kappa (human) inhibition. purified Pol kappa, fluorescent DNA synthesis assay, 10 min. hit rate 0.53% among 400,000. Q9UBT6. AID 588579. Potency, µM (series often up to 107 µM), without a hit: at the highest dose activity, negative = inhibition, usual class: inhibitors; further: potency means the concentration at half of the fitted maximal effect; on the % scale 0 is the no-effect control and ±100 the full control effect
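Inhibition of 10 nM Pol kappa is measured by a fluorescent read-out at 0 and 10 min following addition of 50 nM substrate (final), with a 15-min room-temperature compound preincubation.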
GALK confirm – galactokinase (human) inhibition, confirmation. purified GALK, Kinase-Glo ATP depletion luminescence. hit rate 70% among 150. Potency, µM (series often up to 115 µM), inactives show top-dose activity, negative = inhibition, hits mostly inhibitors. shares compounds with Pol eta inh-1
Target sequence (P51570 whole entry, looked up): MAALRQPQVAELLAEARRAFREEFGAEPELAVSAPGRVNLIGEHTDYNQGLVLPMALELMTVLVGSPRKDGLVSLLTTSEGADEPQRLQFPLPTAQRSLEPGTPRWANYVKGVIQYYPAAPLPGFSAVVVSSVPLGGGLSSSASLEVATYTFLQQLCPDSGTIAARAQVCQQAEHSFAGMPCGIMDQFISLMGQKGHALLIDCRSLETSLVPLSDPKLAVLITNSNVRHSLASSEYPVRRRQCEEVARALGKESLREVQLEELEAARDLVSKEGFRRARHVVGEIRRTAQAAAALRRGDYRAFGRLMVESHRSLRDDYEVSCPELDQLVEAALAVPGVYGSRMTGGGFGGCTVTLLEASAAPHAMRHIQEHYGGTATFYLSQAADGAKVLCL
Redox cycling – generates H2O2 by redox cycling, flagging GALK artifacts; shares compounds with Pol eta inh-1; Phenol red-HRP H2O2 redox cycling, absorbance 600 nm; Potency, µM (titrated, usually from 115 µM), inactives show at the top dose activity change, negative = H2O2 signal, actives largely listed as inhibitors; hit rate 40% among 150; AID 2035
HEK293 tox – counter-screen for GALK inhibitors: HEK293 cell cytotoxicity | AID 2547 | Potency, µM (top dose mostly 46.1 µM), without a hit: at the top dose activity change, negative = cytotoxicity, most hits filed as inhibitors | hit rate 10% among 170 | HEK-293 viability, ATP luminescence (CellTiter-Glo), 24/48 h | shares compounds with Pol eta inh-1; further: potency means the concentration at half of the fitted maximal effect; on the % scale 0 is the no-effect control and ±100 the full control effect
Pol kappa inh-2 – Pol kappa (human) inhibition, cherry-pick confirmation; hit rate 76% among 920; shares compounds with Pol eta inh-1; Potency, µM, most hits filed as inhibitors; purified Pol-kappa, fluorescent strand-displacement substrate; AID 720501; further: potency means the concentration at half of the fitted maximal effect
Pol eta inh-2 – confirmation of human DNA polymerase eta inhibitors; shares compounds with Pol eta inh-1; Potency, µM, usual class: inhibitors; Pol eta primer extension, TAMRA/BHQ fluorescence, 10 min; hit rate 64% among 2,600; further: potency means the concentration at half of the fitted maximal effect
* marks the source's active call; other numbers are inactive results; [ ] = dose if it differs, or a comment. Shown are actives, neighbours in structure and some others; about 2.4% of the full set was active somewhere. The call rests on the fitted dose curve; in most records, active means well fitted curve in the direction sought with a large enough effect; inconclusive means small, poorly fitted or top-dose-only effect, or another doubt; inactive means no such curve, though single readings can be large; an effect the other way counts as inactive or inconclusive.

Results for CCN(CC)C(=O)C(C)OC(=O)COc1ccc(Cl)cc1C (stereo not given) ?
FEN1 inh: -1%; TDP1 inh: -2%; Pol iota inh: 3%; Pol beta inh: -28%; Pol eta inh-1: 4%; Pol kappa inh-1: -18%

How did CCNc1nc(NCC)n2c(SCC(=O)Nc3ccc(OC(F)F)cc3)nnc2n1 do in these assays?
FEN1 inh: 2%; Pol iota inh: inconclusive; Pol eta inh-1: inconclusive; Pol kappa inh-1: -12%; Pol eta inh-2: inconclusive

How did C[C@@H](NCCCc1cccc(C(F)(F)F)c1)c1cccc2ccccc12 do in these assays?
FEN1 inh: 1%; Pol iota inh: -13%; Pol kappa inh-1: 0%[19.4 µM]

How did COc1cc(Cl)c(C)cc1NC(=O)CC1Oc2ccccc2NC1=O (stereo not given) do in these assays?
FEN1 inh: -9%; TDP1 inh: 0%; Pol iota inh: -17%; Pol beta inh: -2%; Pol eta inh-1: 6%; Pol kappa inh-1: 5%

How did COc1ccc(-c2nc(CS(=O)CC(=O)N3CCN(C)CC3)c(C)o2)cc1 (stereo not given) do in these assays?
FEN1 inh: 1%; TDP1 inh: 1%; Pol iota inh: 15%; Pol beta inh: 40%; Pol eta inh-1: -5%; Pol kappa inh-1: -18%

What do the screens show for `Cc1ccc(CNC(=O)CCCn2c(=O)c3ccccc3n(CC(=O)C(C)(C)C)c2=O)cc1`?
FEN1 inh: -9%; TDP1 inh: 2%; Pol iota inh: 9%; Pol beta inh: 0%; Pol eta inh-1: -16%; Pol kappa inh-1: -28%

How did CC(C)Cc1nn2c(=O)cc(COC(=O)c3ccc4c(c3)OCO4)nc2s1 do in these assays?
FEN1 inh: 0%; TDP1 inh: 3%; Pol iota inh: 1%; Pol beta inh: 5%; Pol eta inh-1: -3%; Pol kappa inh-1: -2%

What do the screens show for `COc1cc(/C=C/c2ccc3cccc([N+](=O)[O-])c3n2)ccc1OCC(=O)O`?
FEN1 inh: -7%; TDP1 inh: -14%; Pol iota inh: inconclusive; Pol beta inh: inconclusive; Pol eta inh-1: 20µM*; Pol kappa inh-1: inconclusive; Pol kappa inh-2: inconclusive; Pol eta inh-2: 76*

What do the screens show for `N=C1/C(=C\c2coc3ccccc3c2=O)C(=O)N=C2SC=CN12`?
FEN1 inh: inconclusive; Pol iota inh: -3%; Pol beta inh: inconclusive; Pol eta inh-1: 40µM*; Pol kappa inh-1: inconclusive; Pol eta inh-2: inconclusive

Results for COc1cccc(-c2ccc3ncnc(NCCN4CCOCC4)c3c2)c1 ?
Pol kappa inh-1: 11%[60.1 µM]

Results for C#CCOc1ccc(/C=C2/C(=O)N(c3cccc(C(=O)O)c3)N=C2C)cc1OC ?
FEN1 inh: inconclusive; Pol iota inh: 2µM*; Pol beta inh: 13%; Pol eta inh-1: 50µM*; Pol kappa inh-1: -23%; Pol eta inh-2: inconclusive

How did Cc1c(O)ccc(C(=O)CN2CCN(c3ccccc3F)CC2)c1O do in these assays?
FEN1 inh: 1%; TDP1 inh: 3%; Pol iota inh: 6%; Pol beta inh: 1%; Pol eta inh-1: -11%; Pol kappa inh-1: 0%

Results for O=c1[nH]c(Nc2ccccc2)cc2ccccc12 ?
FEN1 inh: inconclusive; TDP1 inh: 11%; Pol iota inh: 11µM*; Pol beta inh: 6%; Pol eta inh-1: inconclusive; Pol kappa inh-1: -26%; GALK confirm: 42µM*; Redox cycling: 21µM*; HEK293 tox: 8%

Results for O=C(Oc1cccc([N+](=O)[O-])c1)c1ccc2c(=O)n3c(nc2c1)CCC3 ?
FEN1 inh: 0%; Pol iota inh: 40µM*; Pol eta inh-1: 28µM*; Pol kappa inh-1: inconclusive; Pol eta inh-2: 76*

What do the screens show for `Cc1c(P(=S)(c2ccccc2)c2ccccc2)[n+]2ccccc2n1CCCc1ccccc1`?
TDP1 inh: 2%

What do the screens show for `Cc1cnc(CNc2cc(-c3ccc(C(=O)N(C)C)cc3)ncn2)cn1`?
Pol kappa inh-1: -4%[60.1 µM]

What do the screens show for `Cc1ccc(NC(=O)c2ccc3c(c2)NC(=O)c2ccccc2S3)cc1`?
FEN1 inh: -10%; TDP1 inh: -2%; Pol iota inh: -17%; Pol beta inh: 12%; Pol eta inh-1: -19%; Pol kappa inh-1: 1%

What do the screens show for `O=S(=O)(c1ccc2c(c1)OCCO2)N1CCN(S(=O)(=O)c2cc(F)c(Br)cc2F)CC1`?
TDP1 inh: 0%

How did CSc1ccccc1NC(=O)c1cc2ncc(Br)cn2n1 do in these assays?
FEN1 inh: 41%; Pol iota inh: -83%; Pol beta inh: inconclusive; Pol eta inh-1: 45µM*; Pol kappa inh-1: inconclusive; Pol eta inh-2: inconclusive

What do the screens show for `Cc1ccc2nc(-c3ccc(O)c(O)c3)cn2c1`?
FEN1 inh: -29%; Pol iota inh: 50µM*; Pol beta inh: 4µM*; Pol eta inh-1: 22µM*; Pol kappa inh-1: inconclusive; Pol eta inh-2: inconclusive

Results for O=C1CSC(=S)N1Cc1cccnc1 ?
FEN1 inh: -16%; TDP1 inh: 9%; Pol iota inh: inconclusive; Pol beta inh: -24%; Pol eta inh-1: inconclusive; Pol kappa inh-1: -19%; Pol eta inh-2: inconclusive

How did COCCNC(=O)c1ccccc1NC(=O)c1nsc2ccccc12 do in these assays?
FEN1 inh: -15%; TDP1 inh: 3%; Pol iota inh: -28%; Pol beta inh: 0%; Pol eta inh-1: 3%; Pol kappa inh-1: -5%[60.1 µM]
